Results filed as inconclusive are left out. The source made the active and inactive calls. Calls follow the shape of the dose curve; as a rule, active = well fitted inhibition curve with a large enough effect; inconclusive = small, poorly fitted or top-dose-only effect; inactive = flat fitted curve, though single readings scatter.

The source of these data is PubChem BioAssay (NCATS).

Common to all, as to assay: qHTS profiling for inhibitors of Plasmodium falciparum proliferation (AID 504749); also: nearly all actives have a fitted effect of over 60% in size
Common to all, as to settings: P. falciparum in erythrocytes, SYBR Green DNA, 72 h; series mostly up to 28.7 µM

One experiment has as its system CP335. A digest of the protocol: (§1)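 Three-day growth assay of blood-stage parasites in erythrocytes (0.3% parasitemia, 2.5% hematocrit) at 37 C, 5% CO2, quantified by SYBR Green DNA staining after overnight detergent lysis.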
A further experiment concerns DFO2036. A digest of the protocol: as §1
Another experiment deals with DIV14. The method in brief: as §1
The next experiment concerns DIV17. A digest of the protocol:
as §1

The next experiment relates to DIV30. A digest of the protocol:
as §1

The next experiment has as its system Dd2. A digest of the protocol: as §1
A further experiment concerns ECU. A digest of the protocol:
as §1

Another experiment relates to FAB9. The method in brief:
as §1

Another experiment relates to GB4. The method in brief: as §1
The subject of the next experiment is HB3. The method in brief: as §1
The next experiment concerns ICS. The method in brief:
as §1

The next experiment concerns JCK. A digest of the protocol:
as §1

The next experiment relates to N140. A digest of the protocol:
as §1

The test system of a further experiment is P93_24. The method in brief:
as §1

The next experiment deals with P94_40. The method in brief:
as §1

The next experiment has as its system PAD. A digest of the protocol: as §1
The test system of the next experiment is PC15. A digest of the protocol:
as §1

The test system of a further experiment is PC26. The method in brief:
as §1

A further experiment has as its system PC49. The method in brief: as §1
In another experiment the test system is SC27B. A digest of the protocol: as §1
Potency is read from the fitted curve at half-maximal effect.

Regarding `Cc1cc(C)nc(NS(=O)(=O)c2ccc(N)cc2)n1`, the Potency entry in the experiment with CP335, with DFO2036, in the experiment with DIV14, with DIV17, with Dd2 and in the experiment on ECU was “inactive” throughout. Besides, the Potency entry in the experiment with FAB9, in the experiment on GB4, with HB3, in the experiment on ICS, with JCK and in the experiment with N140 was “inactive” throughout. Besides, the Potency entry in the experiment with P93_24, in the experiment with P94_40, in the experiment with PAD, with PC15, in the experiment on PC26 and in the experiment on PC49 was “inactive” throughout. For the same compound, the Potency entry with SC27B is “inactive”. Besides, in the experiment on DIV30, the compound was classed as inactive.
In the case of `CC(CSC(=O)c1ccccc1)C(=O)N1C[C@@H](Sc2ccccc2)C[C@H]1C(=O)O` (some centres not stated), the Potency result in the experiment on CP335, with DFO2036, with DIV14, in the experiment with DIV17, in the experiment with Dd2 and in the experiment with ECU was “inactive” throughout. In addition, the Potency entry with FAB9, in the experiment on GB4, with HB3, with ICS, in the experiment with JCK and in the experiment on N140 was “inactive” each time. Besides, the Potency result with P93_24, in the experiment with P94_40, in the experiment on PAD, with PC15, in the experiment on PC26 and with PC49 was “inactive” each time. Moreover, in the experiment on SC27B, the Potency entry is “inactive”. For the same compound, the compound was called inactive in the experiment on DIV30.
As to `CCCCCCCCCCCCCCCCC(C(=O)O)C(O)(CC(=O)O)C(=O)O` (configuration not stated), the Potency entry in the experiment with CP335, in the experiment on DFO2036, in the experiment with DIV14, with DIV17, in the experiment on Dd2 and with ECU was “inactive” in each case. Also, the Potency entry in the experiment on FAB9, with GB4, in the experiment with HB3, in the experiment on ICS, in the experiment with JCK and with N140 was “inactive” throughout. The Potency entry in the experiment on P93_24, in the experiment on P94_40, in the experiment with PAD, in the experiment on PC15, in the experiment with PC26 and with PC49 was “inactive” in each case. Also, the Potency entry with SC27B was “inactive”. For the same compound, in the experiment with DIV30, the compound was called inactive.
For the compound `Cn1c([N+](=O)[O-])cnc1COC(N)=O`, the Potency result with CP335, in the experiment on DFO2036, in the experiment on DIV14, with Dd2, with ECU and in the experiment on FAB9 was “inactive” each time. Further, the Potency result in the experiment with GB4, in the experiment on HB3, in the experiment with ICS, in the experiment on JCK, with N140 and with P93_24 was “inactive” throughout. The Potency entry with P94_40, in the experiment with PAD, with PC15, in the experiment on PC26, in the experiment on PC49 and in the experiment on SC27B was “inactive” each time. In addition, the result in the experiment on DIV30 was inactive.
With `CCOC(=O)c1cccnc1`, the Potency result with CP335, with DFO2036, in the experiment on DIV14, in the experiment with DIV17, in the experiment with Dd2 and in the experiment on ECU was “inactive” each time. The Potency entry with FAB9, in the experiment with GB4, with HB3, with ICS, with JCK and with N140 was “inactive” each time. In addition, the Potency result with P93_24, in the experiment with P94_40, in the experiment with PAD, with PC15, in the experiment with PC26 and with PC49 was “inactive” in each case. In addition, the Potency result in the experiment with SC27B was “inactive”. Besides, the result in the experiment on DIV30 was inactive.
Regarding `N[C@@H](Cc1ccc(O)cc1)C(=O)O`, the Potency entry in the experiment on CP335, with DFO2036, with DIV14, in the experiment with DIV17, with Dd2 and with ECU was “inactive” in each case. Further, the Potency entry in the experiment with FAB9, in the experiment with GB4, with HB3, with ICS, in the experiment on JCK and in the experiment on N140 was “inactive” each time. Moreover, the Potency result in the experiment on P93_24, in the experiment with P94_40, in the experiment with PAD, in the experiment on PC15, in the experiment on PC26 and in the experiment with PC49 was “inactive” throughout. In addition, in the experiment with SC27B, the Potency entry was “inactive”.
As for `CC(=O)Oc1cccc(O)c1`, the Potency result in the experiment with CP335, in the experiment with DFO2036, in the experiment with DIV14, in the experiment with DIV17, in the experiment with Dd2 and in the experiment with ECU was “inactive” throughout. Also, the Potency entry in the experiment on FAB9, with GB4, in the experiment on HB3, with ICS, in the experiment with JCK and in the experiment with N140 was “inactive” in each case. The Potency result in the experiment with P94_40, with PAD, with PC15, with PC26, in the experiment with PC49 and in the experiment with SC27B was “inactive” in each case. The result in the experiment on DIV30 was inactive.
For `Cc1ncc(CO)c(CN)c1O`, the Potency result with CP335, in the experiment on DFO2036, in the experiment with DIV14, in the experiment on DIV17, in the experiment on Dd2 and with ECU was “inactive” throughout. For the same compound, the Potency result in the experiment with FAB9, in the experiment on GB4, with HB3, in the experiment with ICS, with JCK and in the experiment on N140 was “inactive” throughout. The Potency entry in the experiment with P94_40, in the experiment with PC15, with PC26, in the experiment on PC49 and in the experiment with SC27B was “inactive” each time. In addition, the outcome with DIV30 was inactive.
For the compound `O=C(O)COC(=O)Cc1ccccc1Nc1c(Cl)cccc1Cl`, the Potency result in the experiment with CP335, in the experiment with DFO2036, with DIV14, in the experiment with DIV17, in the experiment on Dd2 and in the experiment with ECU was “inactive” throughout. Moreover, the Potency result in the experiment on FAB9, with GB4, with HB3, in the experiment on ICS, in the experiment with JCK and in the experiment on N140 was “inactive” in each case. The Potency entry with P94_40, in the experiment with PAD, in the experiment on PC15, in the experiment on PC26, in the experiment on PC49 and with SC27B was “inactive” in each case. In addition, the compound was classed as inactive with DIV30.
Turning to `CC(C)CCCC(C)CCCC(C)CCCCC(C)CCCC(C)CCCC(C)C` (configuration not stated), the Potency entry with CP335, in the experiment on DFO2036, in the experiment on DIV14, in the experiment on DIV17, with Dd2 and in the experiment on ECU was “inactive” throughout. The Potency entry with FAB9, with GB4, with HB3, with ICS, in the experiment on JCK and in the experiment with N140 was “inactive” throughout. The Potency result with P93_24, in the experiment with PAD, with PC15, in the experiment on PC26, in the experiment with PC49 and in the experiment with SC27B was “inactive” in each case. In addition, the outcome in the experiment on DIV30 was inactive.
Regarding `CCCCCCCCCCOc1cc2c(=O)c(C(=O)OCC)c[nH]c2cc1OCC`, the Potency in the experiment on CP335 is 1.3 nM (active); with DFO2036 it was 1.4 nM (active); with DIV14 it was 5.4 nM (active); in the experiment on DIV17 it was 6.7 nM (active); with Dd2, 2.8 nM (active); in the experiment on ECU it was 2.8 nM (active). Also, the Potency in the experiment with FAB9 was 5 nM (active); with GB4, 2.1 nM (active); with HB3 it was 2 nM (active); with ICS it was 3.2 nM (active); in the experiment on JCK it was 35.5 nM (active); in the experiment on N140, 2.2 nM (active). For the same compound, the Potency in the experiment with P93_24 is 3.2 nM (active); in the experiment with P94_40, 3.2 nM (active); in the experiment on PAD it was 3.5 nM (active); in the experiment with PC15 it was 6.3 nM (active); with PC49, 7.9 nM (active); with SC27B it was 2.5 nM (active).
For `CC(=O)NS(=O)(=O)c1ccc(N)cc1`, the Potency entry with CP335, with DFO2036, with DIV14, in the experiment on DIV17, in the experiment on Dd2 and in the experiment on ECU was “inactive” in each case. Moreover, the Potency entry in the experiment with FAB9, in the experiment with GB4, in the experiment with HB3, in the experiment with ICS, in the experiment with JCK and with N140 was “inactive” throughout. The Potency entry in the experiment on P94_40, with PAD, in the experiment on PC15, with PC26, in the experiment with PC49 and with SC27B was “inactive” each time. For the same compound, the call in the experiment with DIV30 was inactive.
Turning to `Cc1ccc(S(=O)(=O)NC(=O)NC2CCCCC2)cc1`, the Potency result with CP335, with DFO2036, with DIV14, with DIV17, in the experiment with ECU and in the experiment on FAB9 was “inactive” each time. Also, the Potency entry in the experiment on GB4, in the experiment on HB3, with ICS, in the experiment on JCK, with N140 and with P93_24 was “inactive” in each case. The Potency result with P94_40, in the experiment with PAD, in the experiment with PC15, with PC26, in the experiment with PC49 and in the experiment with SC27B was “inactive” in each case. Besides, the result in the experiment with DIV30 was inactive.
As to `COc1ccc(C(=O)NCc2ccc(OCCN(C)C)cc2)cc1OC`, the Potency result in the experiment on CP335, in the experiment on DFO2036, with DIV14, in the experiment with Dd2, in the experiment on ECU and with FAB9 was “inactive” each time. Besides, the Potency result in the experiment with GB4, with HB3, with ICS, in the experiment with JCK, in the experiment on N140 and in the experiment on P93_24 was “inactive” in each case. The Potency result with P94_40, with PAD, in the experiment on PC15, in the experiment on PC26, in the experiment on PC49 and with SC27B was “inactive” throughout. Besides, the compound was classed as inactive in the experiment with DIV30.
As for `NC(=O)NS(=O)(=O)c1ccc(N)cc1`, the Potency entry with CP335, in the experiment with DFO2036, in the experiment on DIV14, in the experiment on DIV17, with Dd2 and in the experiment with ECU was “inactive” each time. Also, the Potency entry with FAB9, in the experiment on GB4, with HB3, with JCK, in the experiment with N140 and in the experiment on P93_24 was “inactive” in each case. For the same compound, the Potency result in the experiment with P94_40, in the experiment on PAD, in the experiment on PC15, in the experiment on PC26, in the experiment on PC49 and with SC27B was “inactive” throughout. Besides, the compound was classed as inactive in the experiment with DIV30.
